According to PubChem BioAssay AID1159580 (chemical genetic matrix, 2015):
In all, about 5,500 compounds went through this assay and about 2,000 (36%) were called active. Another 18% or so got no clear call; they are omitted. No stated cut-off is given here; in the data, active means normalized growth mostly below about 0.91 (no sharp cut-off); inconclusive means no clear call, values can overlap the other calls; inactive means mostly above about 0.92. This is one part of the list.

Assay: chemical genetic growth profiling, strain panel (AID 1159580);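 further: tested at 20 µM; growth read once vehicle control cultures reached saturation at 30 °C; 1 = growth at the plate median or of vehicle wells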
Details: growth OD

Measured: normalized growth

CCC(C)C(=O)O[C@H]1[C@H](O)C2C(CN3CC(C)CCC3[C@@]2(C)O)C2C[C@]34O[C@]5(O)C(OC(=O)C(C)(O)CC)CC[C@@]3(C)C5C(OC(C)=O)[C@@H](OC(C)=O)C4[C@@]21O (stereo partly specified)
inactive: S. cerevisiae deletion strains, locus YKL009W, strain mrt4, stronger effect = lower value 1.01 | S. cerevisiae deletion strains, locus YKL068W, stronger effect = lower value 1.01 | S. cerevisiae deletion strains, locus YKL085W, strain MDH1 (second series), stronger effect = lower value 1.03 | S. cerevisiae deletion strains, locus YKL085W, strain MDH1, stronger effect = lower value 1.03 | S. cerevisiae deletion strains, locus YKL160W, strain elf1, stronger effect = lower value 1.04 | S. cerevisiae deletion strains, locus YKL190W, strain CNB1, stronger effect = lower value 1 | S. cerevisiae deletion strains, locus YKR001C, strain vps1, stronger effect = lower value 0.983 | S. cerevisiae deletion strains, locus YKR026C, strain gcn3, stronger effect = lower value 1.01 | S. cerevisiae deletion strains, locus YKR091W, strain srl3, stronger effect = lower value 1.02 | S. cerevisiae deletion strains, locus YLL001W, strain dnm1, stronger effect = lower value 1.02 | S. cerevisiae deletion strains, locus YLL026W, stronger effect = lower value 1.01 | S. cerevisiae deletion strains, locus YLL041C, strain sdh2, stronger effect = lower value 1.04 | S. cerevisiae deletion strains, locus YLR027C, strain aat2, stronger effect = lower value 1.02 | S. cerevisiae deletion strains, locus YLR039C, strain RIC1, stronger effect = lower value 1.02 | S. cerevisiae deletion strains, locus YLR058C, strain SHM2, stronger effect = lower value 1.01 | S. cerevisiae deletion strains, locus YLR102C, strain apc9, stronger effect = lower value 0.995 | S. cerevisiae deletion strains, locus YLR113W, strain HOG1, stronger effect = lower value 0.983 | S. cerevisiae deletion strains, locus YLR221C, strain rsa3, stronger effect = lower value 1.01 | S. cerevisiae deletion strains, locus YLR258W, strain gsy2, stronger effect = lower value 1.01 | S. cerevisiae deletion strains, locus YLR262C, strain YPT6 (second series), stronger effect = lower value 1.02 | S. cerevisiae deletion strains, locus YLR262C, strain YPT6, stronger effect = lower value 1.05 | S. cerevisiae deletion strains, locus YLR268W, strain sec22, stronger effect = lower value 0.984 | S. cerevisiae deletion strains, locus YLR320W, strain mms22, stronger effect = lower value 1.02 | S. cerevisiae deletion strains, locus YLR330W, strain CHS5, stronger effect = lower value 1.01 | S. cerevisiae deletion strains, locus YLR342W, strain FKS1 (second series), stronger effect = lower value 1 | S. cerevisiae deletion strains, locus YLR342W, strain FKS1, stronger effect = lower value 1.01 | S. cerevisiae deletion strains, locus YLR357W, strain rsc2, stronger effect = lower value 1.01 | S. cerevisiae deletion strains, locus YLR370C, strain arc18, stronger effect = lower value 1.03 | S. cerevisiae deletion strains, locus YLR371W, strain rom2, stronger effect = lower value 0.984 | S. cerevisiae deletion strains, locus YLR384C, strain iki3, stronger effect = lower value 1.02 | S. cerevisiae deletion strains, locus YLR418C, strain cdc73, stronger effect = lower value 0.994 | S. cerevisiae deletion strains, locus YML016C, strain PPZ1, stronger effect = lower value 1.01 | S. cerevisiae deletion strains, locus YML032C, strain rad52, stronger effect = lower value 0.989 | S. cerevisiae deletion strains, locus YML120C, strain ndi1, stronger effect = lower value 1.01 | S. cerevisiae deletion strains, locus YML124C, strain tub3, stronger effect = lower value 0.981 | S. cerevisiae deletion strains, locus YMR058W, strain fet3, stronger effect = lower value 1.02 | S. cerevisiae deletion strains, locus YMR078C, strain ctf18, stronger effect = lower value 0.986 | S. cerevisiae deletion strains, locus YMR125W, strain sto1, stronger effect = lower value 1.02 | S. cerevisiae deletion strains, locus YMR129W, stronger effect = lower value 1.02 | S. cerevisiae deletion strains, locus YMR205C, strain PFK2, stronger effect = lower value 1.03 | S. cerevisiae deletion strains, locus YMR223W, strain ubp8, stronger effect = lower value 0.985 | S. cerevisiae deletion strains, locus YMR231W, strain pep5, stronger effect = lower value 1.02 | S. cerevisiae deletion strains, locus YMR263W, strain SAP30, stronger effect = lower value 1 | S. cerevisiae deletion strains, locus YMR307W, strain GAS1, stronger effect = lower value 1.02 | S. cerevisiae deletion strains, locus YNL067W, strain RPL9B, stronger effect = lower value 1.02 | S. cerevisiae deletion strains, locus YNL071W, strain lat1, stronger effect = lower value 1.03 | S. cerevisiae deletion strains, locus YNL128W, strain TEP1, stronger effect = lower value 1.01 | S. cerevisiae deletion strains, locus YNL153C, strain GIM3, stronger effect = lower value 1.01 | S. cerevisiae deletion strains, locus YNL183C, strain NPR1, stronger effect = lower value 0.99 | S. cerevisiae deletion strains, locus YNL209W, strain ssb2, stronger effect = lower value 1.02 | S. cerevisiae deletion strains, locus YNL233W, strain BNI4, stronger effect = lower value 1.01 | S. cerevisiae deletion strains, locus YNL248C, strain rpa49, stronger effect = lower value 1.08 | S. cerevisiae deletion strains, locus YNL250W, strain rad50, stronger effect = lower value 0.984 | S. cerevisiae deletion strains, locus YNL271C, strain bni1, stronger effect = lower value 0.982 | S. cerevisiae deletion strains, locus YNL298W, strain CLA4, stronger effect = lower value 0.991 | S. cerevisiae deletion strains, locus YNL307C, strain MCK1, stronger effect = lower value 0.994 | S. cerevisiae deletion strains, locus YNL322C, strain KRE1 (second series), stronger effect = lower value 1.02 | S. cerevisiae deletion strains, locus YNL322C, strain KRE1, stronger effect = lower value 1.01 | S. cerevisiae deletion strains, locus YNR049C, strain mso1, stronger effect = lower value 1 | S. cerevisiae deletion strains, locus YNR052C, strain pop2, stronger effect = lower value 1 | S. cerevisiae deletion strains, locus YOL006C, strain TOP1, stronger effect = lower value 1.01 | S. cerevisiae deletion strains, locus YOL012C, strain htz1 0.797 | S. cerevisiae deletion strains, locus YOL147C, strain pex11, stronger effect = lower value 0.994 | S. cerevisiae deletion strains, locus YOR001W, strain rrp6, stronger effect = lower value 0.998 | S. cerevisiae deletion strains, locus YOR061W, strain CKA2, stronger effect = lower value 1.01 | S. cerevisiae deletion strains, locus YOR069W, strain VPS5, stronger effect = lower value 1.01 | S. cerevisiae deletion strains, locus YOR070C, strain gyp1, stronger effect = lower value 1.03 | S. cerevisiae deletion strains, locus YOR080W, strain dia2, stronger effect = lower value 1.04 | S. cerevisiae deletion strains, locus YOR083W, strain WHI5, stronger effect = lower value 1.04 | S. cerevisiae deletion strains, locus YOR106W, strain vam3, stronger effect = lower value 1.06 | S. cerevisiae deletion strains, locus YOR136W, strain idh2, stronger effect = lower value 0.984 | S. cerevisiae deletion strains, locus YOR144C, strain elg1, stronger effect = lower value 0.996 | S. cerevisiae deletion strains, locus YOR184W, strain ser1, stronger effect = lower value 0.982 | S. cerevisiae deletion strains, locus YOR231W, strain MKK1, stronger effect = lower value 0.992 | S. cerevisiae deletion strains, locus YOR265W, strain rbl2, stronger effect = lower value 0.998 | S. cerevisiae deletion strains, locus YOR270C, strain vph1, stronger effect = lower value 1.11 | S. cerevisiae deletion strains, locus YOR290C, strain snf2, stronger effect = lower value 1.06 | S. cerevisiae deletion strains, locus YOR316C, strain cot1, stronger effect = lower value 0.99 | S. cerevisiae deletion strains, locus YPL051W, strain arl3, stronger effect = lower value 1.01 | S. cerevisiae deletion strains, locus YPL055C, strain LGE1, stronger effect = lower value 1.02 | S. cerevisiae deletion strains, locus YPL078C, strain atp4, stronger effect = lower value 1.05 | S. cerevisiae deletion strains, locus YPL106C, strain sse1, stronger effect = lower value 0.995 | S. cerevisiae deletion strains, locus YPL240C, strain hsp82, stronger effect = lower value 1.01 | S. cerevisiae deletion strains, locus YPL241C, strain CIN2, stronger effect = lower value 0.988 | S. cerevisiae deletion strains, locus YPL256C, strain CLN2, stronger effect = lower value 1.04 | S. cerevisiae deletion strains, locus YPR119W, strain clb2, stronger effect = lower value 0.984 | S. cerevisiae deletion strains, locus YPR141C, strain kar3, stronger effect = lower value 0.987 | S. cerevisiae deletion strains, locus YPR163C, strain tif3, stronger effect = lower value 0.99 | S. cerevisiae deletion strains, locus YPR167C, strain met16, stronger effect = lower value 0.974 | S. cerevisiae deletion strains, strain wtn01, stronger effect = lower value 0.991 | S. cerevisiae strains, strain wild type, stronger effect = lower value 1
